# Test results published in the supplement of paper PMC6555819.
# Columns and labels:
# Test in all cases: PBM binding z-score (relative to random genomic background probes); higher = stronger binding; sequences stand for … in GC…GCGATTGACAGCGTAGAATGAAGG
# [1] = system: FXR:RXRa (NR concentration 270 nM, RXRa partner concentration 90 nM)
# Procedure, shortened: (§1)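 The probes on custom Agilent 4×180K protein-binding microarrays were double-stranded, with 34-nt variable regions bearing direct-repeat seeds, single-nucleotide variants, half-site ablations and random human genomic background sequences. Incubation lasted 1 h with ligand-free nuclear receptor dimers in PBS pH 7.4, 2% milk, 0.02% Triton X-100, 1 mM DTT, 0.2 mg/mL BSA and 0.4 mg/ml salmon testes DNA. Antibodies against each partner (one per run) detected bound dimers, and fluorescence scans were regression-normalized. Binding z-scores take the random background probes as reference.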
# [2] = system: LXRa:RXRa (NR concentration 270 nM, RXRa partner concentration 90 nM)
# Procedure, shortened: as §1
# [3] = system: LXRa homodimer (NR concentration 270 nM)
# Procedure, shortened: as §1
# [4] = system: LXRb:RXRa (NR concentration 270 nM, RXRa partner concentration 90 nM)
# Procedure, shortened: as §1
# [5] = system: LXRb homodimer (NR concentration 270 nM)
# Procedure, shortened: as §1
# [6] = system: PPARa:RXRa (NR concentration 270 nM, RXRa partner concentration 90 nM)
# Procedure, shortened: as §1
# [7] = system: PPARg:RXRa (NR concentration 180 nM, RXRa partner concentration 90 nM)
# Procedure, shortened: as §1
# [8] = system: PPARg:RXRa 270nM:90nM, anti-RXR (NR concentration 270 nM, RXRa partner concentration 90 nM)
# Procedure, shortened: as §1
# [9] = system: PPARg:RXRa 30nM:10nM, anti-RXR (NR concentration 30 nM, RXRa partner concentration 10 nM)
# Procedure, shortened: as §1
# [10] = system: PPARg:RXRa 90nM:30nM, anti-RXR (NR concentration 90 nM, RXRa partner concentration 30 nM)
# Procedure, shortened: as §1
# [11] = system: PPARg:RXRa DBDmut IVT, anti-RXR (DBD mutation: RXRa K156A/R161A, NR concentration 270 nM, RXRa partner concentration 90 nM)
# Procedure, shortened: as §1
# [12] = system: PPARg:RXRa IVT, anti-PPARg (NR concentration 270 nM, RXRa partner concentration 90 nM)
# Procedure, shortened: as §1
# [13] = system: PPARg DBDmut:RXRa IVT, anti-PPARg (DBD mutation: PPARg1 K132A/R137A, NR concentration 270 nM, RXRa partner concentration 90 nM)
# Procedure, shortened: as §1
# [14] = system: PPARg DBDmut IVT, anti-PPARg (DBD mutation: PPARg1 K132A/R137A, NR concentration 270 nM)
# Procedure, shortened: as §1
# [15] = system: PPARg homodimer (NR concentration 180 nM)
# Procedure, shortened: as §1
# [16] = system: PXR:RXRa (NR concentration 270 nM, RXRa partner concentration 90 nM)
# Procedure, shortened: as §1
# [17] = system: PXR homodimer (NR concentration 270 nM)
# Procedure, shortened: as §1
# [18] = system: RARa:RXR (NR concentration 270 nM, RXRa partner concentration 90 nM)
# Procedure, shortened: as §1
# [19] = system: RARa homodimer (NR concentration 270 nM)
# Procedure, shortened: as §1
# [20] = system: RARb:RXRa (NR concentration 270 nM, RXRa partner concentration 90 nM)
# Procedure, shortened: as §1
Sequence,PBM binding z-score [1],PBM binding z-score [2],PBM binding z-score [3],PBM binding z-score [4],PBM binding z-score [5],PBM binding z-score [6],PBM binding z-score [7],PBM binding z-score [8],PBM binding z-score [9],PBM binding z-score [10],PBM binding z-score [11],PBM binding z-score [12],PBM binding z-score [13],PBM binding z-score [14],PBM binding z-score [15],PBM binding z-score [16],PBM binding z-score [17],PBM binding z-score [18],PBM binding z-score [19],PBM binding z-score [20]
TTGAGTAGGTTACCAATGGGGCATTCAGCTTTCT,0.0857,1.41,-0.22,1.21,-0.0643,1.36,1.23,1.9,1.01,1.5,4.77,4.38,0.923,0.772,0.846,0.242,-0.056,0.279,0.0397,1.19
TAGCCTAGGTCATGCGGGCGAGTATAGTGTCGGC,3.79,2.5,0.369,1.21,-0.906,3.32,2.45,2.08,-0.413,1.37,1.54,2.78,-0.28,-1,0.366,0.704,-0.37,1.97,-0.358,3.54
AGAACGAAGGCACGCTGAGTTGATAGCAGAGTAG,-0.877,-0.66,-0.838,-1.06,-0.997,-0.367,0.622,-0.693,-0.318,-0.476,-0.47,-0.214,-0.0465,-0.623,-1.17,-0.449,-0.696,-0.468,-0.886,-0.566
TTACCAAGGTGAGCTGAGGTCGTTGGTCCAACTC,1.55,1.34,-0.436,0.439,-1.02,1.67,-0.467,0.63,-0.5,0.00719,1.42,1.75,-0.48,-1.25,-0.363,4.68,0.529,1.63,-1.02,1.72
CATAGTTGGTCAGGAGGTCACACACCGGATATGA,3.73,3.38,1.98,3.28,0.669,4.18,3.64,3.65,1.73,3.1,1.15,3.71,1.32,0.996,3.84,4.52,1.13,5.4,1.99,3.73
TATACACGGTCAAAGGCCAGAGTACGAATGTCGA,1.3,3.22,2.75,0.929,1.43,2.04,3.99,4.34,2.65,4.3,0.134,2.39,1.55,1.14,1.12,0.507,0.583,1.13,0.418,2.85
ATCTCTAGGTGAAGTTCAGTGAAAGATCGATAGA,0.465,0.465,0.0389,0.0201,0.118,1.88,1.57,1.74,0.453,1.35,4.94,4.09,1.05,1.05,0.329,0.872,0.828,0.684,0.618,1.7
TCTTGTAGATCAGCAGGTTGAGAAAGCTGGCCAA,0.242,0.0309,-0.346,-0.0211,-0.546,0.457,-0.781,1.1,2.58,1.75,1.7,-0.16,-1.19,-1.18,-0.343,0.181,-0.51,0.426,-0.127,-0.0315
GGAACGAGGGCAAAGTTGGTAGCATCTGTCGACG,1.06,0.577,-0.241,0.306,-0.429,3.14,5,5.51,4.45,5.44,4.05,3.9,0.127,-0.27,0.782,0.589,-0.136,0.765,-0.548,2.31
CCTTACGCGTCAAGGTTATAGCACGGGTGGTACG,0.452,0.749,0.096,0.771,0.153,1.14,0.691,-0.0885,-0.308,0.0411,0.185,-0.0236,-0.542,-0.798,0.726,0.65,0.0877,1.02,0.124,0.97
TTACCAAGGTGACAGGTCGTTGATGCACGCCTTG,0.924,1.02,0.111,0.582,-0.664,2.56,3.23,4.37,1.99,3.62,2.31,3.79,0.46,0.0595,1.64,0.764,0.0726,1.14,-0.207,2.05
TAGACTAGGTCATGGGCCAGTATACCACGCGAAC,3.63,2.6,0.103,1.81,0.438,4.41,7.24,6.34,4.78,6.07,5.98,6.8,1.6,0.962,1.38,1.04,0.462,2.1,0.407,3.49
TCTTGTAGATAAAGCAGGTTAAGAAAGCCTGAGT,0.606,0.66,-0.172,0.585,-0.647,1.06,-0.166,1.54,2.82,2.17,1.9,0.689,-0.607,0.523,0.35,0.561,0.376,0.708,0.783,0.2
ACTATTAGTTGACTTAGGGCAACCGATACGACGC,0.119,0.0991,-0.0501,0.277,0.41,0.0707,0.995,0.159,0.448,0.379,-0.304,0.722,1.07,1.09,-0.697,0.217,0.409,0.353,0.643,0.958
CGTCCAAGGTCAGCAGGACAGTGAAAGCGACGTG,5.11,3,-0.143,2.24,-0.588,4.36,2.83,3.16,0.274,2.07,2.27,2.58,0.502,-0.859,1.75,2.27,0.176,2.92,0.175,5.17
